About 79,000 compounds went through this panel and 15% of them were active in at least one assay; those are over-represented in the sample as a whole. Activity calls are given as the source filed them. Cut-off read from the data, not from the text of the source: active = growth inhibition above about 70%; inactive = the rest.
Columns and labels:
[1] = NCI Yeast Anticancer Drug Screen. Data for the rad50 strain (AID 155);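 note: 0% = growth of vehicle-only cultures of the same strain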; conditions: S. cerevisiae rad50 strain growth inhibition; at 50.0 µM; stronger effect = higher value
Outline: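 Relative growth inhibition (compound vs vehicle) was measured in yeast with a defined repair-gene alteration.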

[2] = NCI Yeast Anticancer Drug Screen. Data for the mec2-1 strain (AID 157); conditions: S. cerevisiae mec2-1 strain, at 50.0 µM, stronger effect = higher value
Outline: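 Cells of the genetically defined mec2-1 yeast strain are incubated with test compound. Inhibition of growth is calculated against vehicle-treated controls.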

[3] = NCI Yeast Anticancer Drug Screen. Data for the sgs1 mgt1 strain (AID 161);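 note: 0% = growth of cultures given vehicle only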; conditions: S. cerevisiae sgs1 mgt1 strain, at 50.0 µM, stronger effect = higher value
Outline: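 Mutant yeast exposed to compound; growth scored against vehicle-only wells.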

[4] = NCI Yeast Anticancer Drug Screen. Data for the cln2 rad14 strain (AID 165);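 note: 0% = growth equal to vehicle treated cultures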; conditions: S. cerevisiae cln2 rad14 strain, at 50.0 µM, stronger effect = higher value
Outline: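 The screen exposed genetically defined yeast (cln2 rad14) to test compounds and scored growth inhibition relative to vehicle-treated controls.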

[5] = NCI Yeast Anticancer Drug Screen. Data for the bub3 strain (AID 167); conditions: S. cerevisiae bub3 mutant strain, at 50.0 µM, stronger effect = higher value
Outline: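 Screening used yeast with an engineered genetic alteration affecting cell cycle control. Compound-exposed cultures were compared with vehicle cultures, and reduced growth was taken as inhibition.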

[6] = NCI Yeast Anticancer Drug Screen. Data for the mlh1 rad18 strain (AID 175); conditions: S. cerevisiae mlh1 rad18 strain growth inhibition; at 50.0 µM; stronger effect = higher value
Outline: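 Compound-treated yeast growth, normalised to vehicle controls. Strain bears defined DNA repair mutations.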

Measured: growth inhibition

Cc1c([N+](=O)[O-])cc(C(C)(C)C)c(OC(=O)Nc2ccc(Cl)cc2)c1[N+](=O)[O-]
inactive: [1] 41.4% | [2] 63.7% | [3] 65.7% | [4] 52.2% | [5] 27.6% | [6] 69%

ClC1CC2CCC1C2Br (stereo unspecified) (tested in a mixture with another compound)
inactive: [1] -19.6% | [2] -14.2% | [3] -21.1% | [4] -31.9% | [5] -0.45% | [6] -17.1%

CNC(=O)C1CCCN1C(=O)C(Cc1cnc[nH]1)NC(=O)C1CCC(=O)N1 (stereo unspecified)
inactive: [1] -21.2% | [2] -13.9% | [3] -11.6% | [4] 11.9% | [5] -14.1% | [6] -16.8%

CCc1ccccc1N1C(=O)C(=O)C(c2nc3ccccc3s2)C(=O)C1=O
inactive: [1] 12.7% | [2] 5.05% | [3] 17.2% | [4] 15.5% | [5] 2.3% | [6] 10.3%

Cc1ccc(N(CN2C(=O)CCC2=O)CS(=O)(=O)c2ccc(Cl)cc2)cc1
inactive: [1] 10.4% | [2] 3.5% | [3] -0.45% | [4] 14.7% | [5] -3.4% | [6] -19.6%

CCN(CC)CCN1C(=O)c2cccc3c(N)c(OC)cc(c23)C1=O
inactive: [1] 47.5% | [2] -27.8% | [3] -20.8% | [4] -11.9% | [5] -24.2% | [6] -48.3%

CC(C)/C=N\n1c(N)c(C#N)c(C#N)c1C(C)C
inactive: [1] -4.9% | [2] -5.2% | [3] -37% | [4] 5.95% | [5] -52.8% | [6] -33.6%

Cc1cn(C2CC(NO)C(CO[Si](C)(C)C(C)(C)C)O2)c(=O)[nH]c1=O (stereo unspecified)
inactive: [1] -3.75% | [2] -0.25% | [3] -3.45% | [4] -3.9% | [5] -30.4% | [6] -35.7%

BrC1CC2CCCCC2CC1Br (stereo unspecified)
inactive: [1] -1.45% | [2] 22.3% | [3] 21.4% | [4] -9.75% | [5] 8.8% | [6] 9.65%

CC1(O)CC(C(F)(F)F)(C(F)(F)F)OC1=O (stereo unspecified)
inactive: [1] -20.9% | [2] -42.7% | [3] -7.75% | [4] -28.9% | [5] -2.25% | [6] -13.9%

c1ccc(CCNCc2ccc(CNCCc3ccccc3)cc2)cc1
inactive: [1] -5.75% | [2] -23.9% | [3] -12.2% | [4] 5.05% | [5] -0.25% | [6] 3.45%

CC(=O)O/N=C1\C=Cc2c(no[n+]2[O-])C1=O
inactive: [1] -8.9% | [2] -20.3% | [3] -0.7% | [4] 12.1% | [5] -12.5% | [6] -5.35%

Cc1cc2nc(N3CCCCC3)n(C3OC(CO)C(O)C3O)c2cc1C (stereo unspecified)
inactive: [1] 11% | [2] 10.2% | [3] -0.45% | [4] 10.7% | [5] -8.75% | [6] 13.8%

CC(=O)Nc1cc(C)c(C)cc1NC(C)=O
inactive: [1] -23.9% | [2] -16.6% | [3] -8.35% | [4] -21.8% | [5] -5.1% | [6] -7.4%

CCOC(=O)Nc1c2ccccc2c(NC(=O)OCC)c2cc(Cl)ccc12
inactive: [1] 4.2% | [2] -1.75% | [3] 3.75% | [4] 3.25% | [5] 2.85% | [6] 19.8%

COc1ccc2nccc(SCC(=O)O)c2c1
inactive: [1] -5.25% | [2] 8.25% | [3] -29.6% | [4] 18.9% | [5] 37% | [6] 1.85%

O=C1C=C(Nc2cc(Cl)ccc2Cl)c2ccccc2C1=O
inactive: [1] 9.75% | [2] 4.25% | [3] -8.8% | [4] 6.8% | [5] 15.2% | [6] 32.5%

CCOC(=O)/C(C#N)=C(\C)c1ccc(O)c(OC)c1
inactive: [1] 11.4% | [2] 8.95% | [3] -3.45% | [4] 24.1% | [5] -8.1% | [6] 14.8%

CC(=O)C1CC2CCC1C2 (stereo unspecified)
inactive: [1] 10.4% | [2] 12.8% | [3] -8.7% | [4] -12.4% | [5] 1.25% | [6] 7.9%

CC(C)(Nc1nc2c(ncn2C2OC(CO)C(O)C2O)c(=O)[nH]1)P(=O)(O)O (stereo unspecified)
inactive: [1] 4.4% | [2] -0.4% | [3] 17% | [4] 11.1% | [5] -5.4% | [6] 2.9%

Cc1ccc(C)c(NC(=O)C(=O)C(C2C(C)CC(=O)C2CC(=O)O)[N+](=O)[O-])c1 (stereo unspecified)
inactive: [1] 7.05% | [2] 10.9% | [3] -8.05% | [4] 10.8% | [5] 6.6% | [6] 1.7%

COc1ccccc1NC(=O)C1=C(C)NC(C)=C(C(=O)Nc2ccccc2OC)C1C1=CC=COC1
inactive: [1] -30.4% | [2] -12.8% | [3] -25.9% | [4] -1.1% | [5] 13.1% | [6] -15.5%

NC(Cc1ccc(S(=O)(=O)O)cc1)C(=O)NC(CCCCNC(=O)NCCCCC(NC(=O)C(N)Cc1ccc(S(=O)(=O)O)cc1)C(=O)NC(Cc1ccc(S(=O)(=O)O)cc1)C(=O)O)C(=O)NC(Cc1ccc(S(=O)(=O)O)cc1)C(=O)O (stereo unspecified)
inactive: [1] -11.7% | [2] -3.8% | [3] 8.45% | [4] -8.65% | [5] 22.6% | [6] 14.2%

CC(C)C1NC(=O)CC(c2ccccc2)N(N=O)C1c1ccccc1 (stereo unspecified)
inactive: [1] -29.3% | [2] -9% | [3] -4.85% | [4] -14.9% | [5] -5.9% | [6] -16.8%

CCOC1=C(C#N)C(=O)NC2OC(CO)C(O)C2O1 (stereo unspecified)
inactive: [1] 11.4% | [2] 5.45% | [3] 11.6% | [4] -8.95% | [5] 17.9% | [6] 15.8%

O=C(O)[Si](c1ccccc1)(c1ccccc1)c1ccccc1
inactive: [1] 43.7% | [2] 25.9% | [3] 39.6% | [4] 4.8% | [5] 20.1% | [6] 48.1%

O=C(CCl)N1CCC(CC2(c3cc4ccccc4[nH]3)OCCO2)CC1
inactive: [1] -0.95% | [2] 15.2% | [3] 29.9% | [4] -5.05% | [5] 10.1% | [6] 1.15%

O=C(O)c1c2ccccc2nc2ccccc12
inactive: [1] -17.6% | [2] -17.9% | [3] -17.9% | [4] -34.5% | [5] 15.2% | [6] 57%

CC(O)C(C)NC(C)C(C)O (stereo unspecified)
inactive: [1] 0.4% | [2] -0.35% | [3] -30.8% | [4] 15.3% | [5] 12.1% | [6] -2.85%

CC(C)CCOC(=S)S
inactive: [1] 35.2% | [2] 17.9% | [3] -22.6% | [4] -5.8% | [5] 34.2% | [6] -38.4%

COc1ccc(N2C(=O)c3c(c4[nH]c5ccccc5c4c4ccc(C(C)(C)C)cc34)C2=O)cc1
inactive: [1] 5.5% | [2] -1.2% | [3] 22.6% | [4] 19.6% | [5] -10.3% | [6] -2.2%

S=C(SC1C=CCC1)N1CCOCC1 (stereo unspecified)
inactive: [1] 15.7% | [2] -2.8% | [3] 13.5% | [4] -41.8% | [5] 10.1% | [6] -13.6%

COc1cc(C2C(C(=O)NCc3ccccc3)=C(C)NC(C)=C2C(=O)NCc2ccccc2)ccc1O
inactive: [1] -27.1% | [2] -11.1% | [3] -23.9% | [4] -3.9% | [5] -7% | [6] -21.2%

COc1cc(CC(NC(=O)c2ccccc2)C(C)=O)cc(OC)c1OC (stereo unspecified)
inactive: [1] -9.7% | [2] 9.35% | [3] -5.4% | [4] -26.2% | [5] 27.8% | [6] -4.1%

O=c1ccc2c(-c3ccccc3O)c3ccc(O)cc3oc-2c1
active: [1] 91.8% | [2] 78.4% | [3] 85% | [4] 86.9% | [5] 88.5% | [6] 95.5%

O=C(NCc1ccc2ccc3cccnc3c2n1)c1ccc[n+](Cc2ccccc2)c1
inactive: [1] -6.1% | [2] -11.6% | [3] 5.65% | [4] 3.5% | [5] 10.1% | [6] 1.75%

CCOC(=O)C1CNCCC1=O (stereo unspecified)
inactive: [1] -5.25% | [2] -20.9% | [3] -4.15% | [4] -1.4% | [5] -11.2% | [6] -8.95%

CCOc1c(N=Nc2ccccc2C)c(C)nn1C(N)=S
inactive: [1] 18.1% | [2] 0.7% | [3] 18.3% | [4] -24.6% | [5] 21.1% | [6] 23.1%

CCOc1c(OC)cc(-c2nnc(SCCN(CC)CC)o2)cc1OC
inactive: [1] 11.4% | [2] 0.35% | [3] 7.1% | [4] 16.7% | [5] 0.15% | [6] -7.05%

NC1=NS(=O)(=O)Nc2nc(-c3ccc(Cl)cc3)c(-c3ccc(Cl)cc3)nc21
inactive: [1] -16.6% | [2] -17.2% | [3] -25% | [4] 3.45% | [5] -22% | [6] -24.8%

O=C(CSc1nc2ccccc2c2ccccc12)c1ccccc1
inactive: [1] 9.25% | [2] -42.5% | [3] -4.4% | [4] -52% | [5] -42.8% | [6] 12.8%

From PubChem BioAssay (NCI)
